For assay [1], the system named is Human papillomavirus type 1a protein E7 (residues 44-93). Put plainly: HPV1a E7 fragment binders on microarrays, primary screen, biochemical, small-molecule microarray, residues 44-93, 635 nm fluorescence (AID 1108).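 Note: E7 fragment applied at 1 µg/mL in TBST for 1 h at 4 C; score combines spot fluorescence with its signal to noise ratio.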 The conditions noted are these: small-molecule microarray binding, fluorescence 635 nm; higher = more signal.
Assay [2] in a line: modulators of HCV replicon luciferase signal, primary screen, HCV replication inhibitor project, Huh7 cells, luciferase reporter (AID 1109).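 Note: huh7 hepatoma cells harbouring a luciferase neomycin HCV replicon reporter; luciferase luminescence as measure of HCV replicon replication; test concentration not given here.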 The conditions noted are these: 48 h, higher = more signal.
Assay [3] deals with Left-right determination factor 2 (Homo sapiens) (UniProt O00292). Put plainly: LEFTY2 binders on small-molecule microarrays, primary screen, biochemical, small-molecule microarray, 635 nm fluorescence scan (AID 1110). The conditions noted are these: LEFTY2 binding, higher = more signal.
Sequence of Left-right determination factor 2 (Homo sapiens) (O00292 whole entry, looked up): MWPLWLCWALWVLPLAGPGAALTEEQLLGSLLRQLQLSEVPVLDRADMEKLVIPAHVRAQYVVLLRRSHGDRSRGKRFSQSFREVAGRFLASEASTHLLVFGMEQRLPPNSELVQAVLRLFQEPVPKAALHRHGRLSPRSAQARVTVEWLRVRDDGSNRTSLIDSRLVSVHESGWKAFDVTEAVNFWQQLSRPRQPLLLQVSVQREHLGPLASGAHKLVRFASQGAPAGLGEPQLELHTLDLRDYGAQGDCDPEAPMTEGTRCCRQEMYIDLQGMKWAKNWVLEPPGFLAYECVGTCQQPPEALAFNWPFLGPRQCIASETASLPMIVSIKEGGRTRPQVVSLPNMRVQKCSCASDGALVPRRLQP
The target in assay [4] is Calmodulin-1 (Homo sapiens) (UniProt P0DP23). In words: CALM1 binders on microarrays, EGTA buffer, profiling panel, biochemical, small-molecule microarray, Cy5-labelled CALM1 (AID 1111).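 Note: labelled calmodulin applied in Tris saline Tween buffer holding calcium plus EGTA and DTT.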 The conditions noted are these: Cy5-CALM1 binding fluorescence, higher = more signal.
Assay [5] has the same target. Put plainly: calcium-bound CALM1 binders on microarrays, profiling panel, artefact control for SMM control-protein annotation, biochemical, small-molecule microarray, Cy5-labelled CALM1, plus calcium (AID 1112).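 Note: score merges spot fluorescence with signal to noise from triplicate slides.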 The note with it: Cy5-CALM1 binding fluorescence, higher = more signal.
Assay [6] in a line: small-molecule microarray binders of probe aWnt5a, primary screen, biochemical, biotinylated probe, 635/667 nm fluorescence (AID 1113).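 Note: score merges 667 nm fluorescence intensity with signal-to-noise per printed feature.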 The conditions noted are these: higher = more signal.
Assay [7] in a line: small-molecule microarray binders of probe aShh, primary screen, biochemical, biotinylated probe, 635/667 nm fluorescence (AID 1114).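 Note: probe is biotin-labelled aShh protein from a stem cell growth factor screen; measures binding of labelled protein to compounds printed on the slide; score merges feature fluorescence at 667 nm with signal-to-noise.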 The conditions noted are these: higher = more signal.
Assay [8] is described as follows: small-molecule microarray binders of probe aNog, primary screen, biochemical, biotinylated probe, 635/667 nm fluorescence (AID 1115).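 Note: probe is biotinylated aNog protein used at 0.15 µg/mL for 1 h at 4 C; z-score combines 667 nm fluorescence of each spot with its signal to noise.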 The note with it: higher = more signal.
In assay [9] the target is Torsin-1A-interacting protein 1 (Homo sapiens) (UniProt Q5JTV8). In words: LAP1 binders from COS7 cell lysate, primary screen, small-molecule microarray, 635/667 nm fluorescence (AID 1116). The conditions noted are these: COS7-hLAP1 lysate binding, 635 nm fluorescence, higher = more signal.
Sequence of Torsin-1A-interacting protein 1 (Homo sapiens) (Q5JTV8 whole entry, looked up): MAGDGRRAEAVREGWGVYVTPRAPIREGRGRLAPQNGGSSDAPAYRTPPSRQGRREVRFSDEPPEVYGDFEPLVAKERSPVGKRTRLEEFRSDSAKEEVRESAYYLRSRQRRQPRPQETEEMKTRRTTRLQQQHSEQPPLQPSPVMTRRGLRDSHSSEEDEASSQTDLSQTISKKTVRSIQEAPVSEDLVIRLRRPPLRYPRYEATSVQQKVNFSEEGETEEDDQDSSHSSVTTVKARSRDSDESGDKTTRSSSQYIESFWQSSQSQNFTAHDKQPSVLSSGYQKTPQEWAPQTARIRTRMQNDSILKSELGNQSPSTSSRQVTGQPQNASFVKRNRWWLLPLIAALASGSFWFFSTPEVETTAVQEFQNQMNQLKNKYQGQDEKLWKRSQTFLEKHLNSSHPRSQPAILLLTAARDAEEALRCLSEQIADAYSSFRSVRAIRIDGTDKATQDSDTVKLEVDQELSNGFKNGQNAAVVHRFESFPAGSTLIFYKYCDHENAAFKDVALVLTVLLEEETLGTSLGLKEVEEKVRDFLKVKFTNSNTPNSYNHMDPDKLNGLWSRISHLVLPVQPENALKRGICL
The target in assay [10] is Alpha-bungarotoxin (Bungarus multicinctus) (UniProt P60615). In words: alpha-bungarotoxin binders on microarray, profiling panel, artefact control for SMM control protein annotation, biochemical, small-molecule microarray, Alexa647 label, 635/667 nm fluorescence (AID 1117). The note with it: alpha-BTX-A647 binding fluorescence, higher = more signal.
Sequence of Alpha-bungarotoxin (Bungarus multicinctus) (P60615 whole entry, looked up): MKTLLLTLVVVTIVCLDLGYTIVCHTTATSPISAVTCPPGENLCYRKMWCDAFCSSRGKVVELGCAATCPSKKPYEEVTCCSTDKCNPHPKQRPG
Another assay has as its target Albumin (Bos taurus) (UniProt P02769). In words: bovine serum albumin binders on microarray, profiling panel, artefact control for SMM control protein annotation, biochemical, small-molecule microarray, Alexa647 label, 635/667 nm fluorescence (AID 1118).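 Note: score merges 667 nm emission intensity and signal-to-noise per printed compound spot.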 The note with it: BSA-A647 binding, fluorescence 635 nm, higher = more signal.
Assay [11] in a line: small-molecule microarray binders of probe aXIP, primary screen, biochemical, NeuroSMM set, 635/667 nm fluorescence (AID 1119).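 Note: probe is the protein aXip251-270 applied at 1 µg/mL to compound-printed slides; binding of probe to printed compounds measured as 667 nm fluorescence plus signal to noise.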 The conditions noted are these: higher = more signal, called active from +8 up or from −8 down.
Assay [12] in a line: small-molecule binders of probe aNOTCH3, primary screen, biochemical, small-molecule microarray, 635/667 nm fluorescence (AID 1120).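 Note: probe is a biotin-tagged antibody raised against NOTCH3 rather than NOTCH3 protein; score merges spot fluorescence near 667 nm with spot signal to noise.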 The conditions noted are these: higher = more signal.
Assay [13] can be described thus: small-molecule binders of probe aNOTCH2, primary screen, biochemical, small-molecule microarray, 635/667 nm fluorescence (AID 1121).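 Note: score merges feature fluorescence read at 667 nm with its signal to noise.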 The note with it: higher = more signal.
Assay [14] has as its target Carbonic anhydrase 2 (Homo sapiens) (UniProt P00918). Put plainly: CAII small-molecule binders, profiling panel, biochemical, small-molecule microarray, Alexa647-labelled CAII (AID 1122). The note with it: CAII-A647 binding fluorescence, higher = more signal.
The nature of assay [15]: COS7 lysate on small-molecule microarray, probe aHis, 635 nm (AID 1123).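 Note: z-score combines 667nm fluorescence intensity with signal-to-noise per printed compound spot.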 The note with it: COS7 cell lysate, fluorescence, higher = more signal.
A short description of assay [16]: compound binding in COS7 lysate, probe aLAP1, primary screen, cell lysate, small-molecule microarray (AID 1124).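 Note: lysate comes from COS7 cells expressing LAP1 and is applied at 0.3 µg/mL; score merges spot fluorescence near 667 nm with signal-to-noise over triplicate slides.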 The note with it: probe aLAP1, fluorescence, higher = more signal.
The test system of another assay is Sam68 (KHDRBS1). Put plainly: Sam68 small-molecule binders, primary screen, biochemical, small-molecule microarray, 635 nm fluorescence (AID 1125).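 Note: score merges 667 nm channel intensity with signal to noise over triplicate slides.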 The note with it: small-molecule microarray binding, higher = more signal.
Assay [17] concerns Chordin-like protein 2 (CHRDL2). Put plainly: CHRDL2 small-molecule binders, primary screen, biochemical, small-molecule microarray, 635 nm fluorescence (AID 1126).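 Note: printed compound slides probed with Chrdl2 protein at 4 µg/mL for 1 h at 4 C; score merges 667 nm emission intensity with signal to noise over three replicate slides.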 The conditions noted are these: small-molecule microarray binding, fluorescence 635 nm; higher = more signal.
Assay [18] concerns the target Concanavalin-A (Canavalia ensiformis) (UniProt P02866). In words: ConA small-molecule binders, primary screen, artefact control for SMM control protein annotation, biochemical, small-molecule microarray, Alexa647 label, 635 nm (AID 1127).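 Note: z combines 667 nm emission intensity with signal-to-noise across three replicate slides.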 The note with it: ConA-A647 binding fluorescence, higher = more signal.

The source of these data is PubChem BioAssay.

Structures are written as SMILES. Activity calls are given as the source filed them.

Sequence of Albumin (Bos taurus) (P02769 whole entry, looked up): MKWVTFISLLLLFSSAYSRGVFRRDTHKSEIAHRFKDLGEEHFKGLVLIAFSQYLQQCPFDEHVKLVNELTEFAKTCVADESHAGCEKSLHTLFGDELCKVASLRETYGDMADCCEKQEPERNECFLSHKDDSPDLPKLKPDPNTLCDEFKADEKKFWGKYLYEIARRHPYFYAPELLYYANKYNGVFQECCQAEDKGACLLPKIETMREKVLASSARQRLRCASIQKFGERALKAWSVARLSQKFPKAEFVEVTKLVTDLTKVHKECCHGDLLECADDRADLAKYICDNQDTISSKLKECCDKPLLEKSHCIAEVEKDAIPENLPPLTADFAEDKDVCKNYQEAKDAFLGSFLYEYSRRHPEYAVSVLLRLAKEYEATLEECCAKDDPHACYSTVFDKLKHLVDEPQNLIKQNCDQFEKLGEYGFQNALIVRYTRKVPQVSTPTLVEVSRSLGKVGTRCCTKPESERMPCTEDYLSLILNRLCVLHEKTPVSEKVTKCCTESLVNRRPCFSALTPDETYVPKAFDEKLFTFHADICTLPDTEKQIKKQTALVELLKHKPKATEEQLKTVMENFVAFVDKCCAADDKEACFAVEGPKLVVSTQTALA
Sequence of Concanavalin-A (Canavalia ensiformis) (P02866 whole entry, looked up): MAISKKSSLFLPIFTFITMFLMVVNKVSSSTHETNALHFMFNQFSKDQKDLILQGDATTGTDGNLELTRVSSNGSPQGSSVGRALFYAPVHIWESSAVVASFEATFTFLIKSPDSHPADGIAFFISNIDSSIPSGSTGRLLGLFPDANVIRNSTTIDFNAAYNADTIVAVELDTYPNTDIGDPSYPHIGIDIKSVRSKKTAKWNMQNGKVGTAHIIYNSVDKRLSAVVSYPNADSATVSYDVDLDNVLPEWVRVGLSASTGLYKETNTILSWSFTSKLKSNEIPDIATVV

On to `O=[N+]([O-])c1ccc(C[n+]2ccc(-c3ccc(CO)cc3)cc2)o1`, for which the composite z-score is 0.418 in assay [1]; 0.187 in assay [3]; -0.165 in [4]; 0.451 in assay [5]; -0.001 in [6]; 0.172 in assay [7]. For the same compound, the composite z-score in [8] was 0.327; in assay [9] it was 1.12; in assay [10], 1.49; with Albumin (Bos taurus), 0.904; in assay [12], -0.0043; in assay [13], -0.0485. In addition, the composite z-score in assay [14] worked out at 0.885; in [15] it was 1.13; in assay [16] it was 1.2; with Sam68 (KHDRBS1), 0.649; in assay [17] it was 0.768; in assay [18], 0.648. In addition, in [2], the z-score stood at 0.007. Further, in [11], the composite Z-score was 0.289 (inactive).

With `CC(C)CNC(=O)[C@@]1(c2ccc([N+](=O)[O-])cc2)CC(=O)N(C(C)C)[C@@H]1c1ccc(CO)cc1`, the composite z-score was 0.212 in assay [1]; -1.53 in [3]; -0.505 in [4]; 0.739 in [5]; -0.12 in [6]; -0.0738 in [7]. Also, the composite z-score in [8] was -0.428; in [9] it was -0.534; in [10], -0.186; with Albumin (Bos taurus), 0.1; in assay [12], -0.273; in assay [13], -0.161. In addition, the composite z-score was 0.735 in assay [14]; 1.59 in [15]; 0.664 in assay [16]; 0.3 with Sam68 (KHDRBS1); -2.39 in assay [17]; 0.0801 in [18]. Besides, the z-score in [2] was -0.687. Also, the composite Z-score in assay [11] is 1 (inactive).

On to `COc1ccc(C#Cc2ccc3c(c2)[C@]2(C(=O)N3)[C@H](C(=O)O)[C@H]3C(=O)O[C@H](c4ccccc4)[C@H](c4ccccc4)N3[C@@H]2c2ccc(OCCO)cc2)cc1`, for which the composite z-score was 0.873 in assay [1]; 0.336 in [3]; 2.25 in [4]; 0.87 in [5]; -0.0617 in assay [6]; 0.0492 in assay [7]. Also, the composite z-score in assay [8] amounted to 0.141; in assay [9], 2; in assay [10] it was 2.28; in the assay with Albumin (Bos taurus), 0.92; in [12], 0.364; in assay [13] it was 0.0572. In addition, the composite z-score in assay [14] was found to be 0.421; in [15], 1.84; in [16] it was 0.714; in the assay on Sam68 (KHDRBS1), 1.29; in [17], 0.245; in [18] it was 1.13. Moreover, the z-score in [2] is -1.92. The composite Z-score in assay [11] was 0.655 (inactive).

As for `C=CC[C@@]1(C(=O)NCC(O)CO)N=C(c2ccc(OCCCO)cc2)O[C@@H]1c1ccccc1` (stereo not given in full), the composite z-score in assay [1] is 1.21; in assay [3], -0.834; in [4], 2.22; in assay [5], 0.971; in [6] it was 0.512; in assay [7], 0.786. Besides, the composite z-score in assay [8] is -0.419; in assay [9], 3.73; in assay [10] it was 2.59; in the assay with Albumin (Bos taurus), 0.814; in assay [12], 0.13; in assay [13] it was -0.0028. The composite z-score in [14] was 0.797; in assay [15] it was 3.84; in [16], 0.595; with Sam68 (KHDRBS1), 1.22; in assay [17], -0.381; in [18] it was -0.237. Further, the z-score in assay [2] came to 0.235. In addition, the composite Z-score in assay [11] was 1.81 (inactive).

`Cc1cc(C)c(C(O)C2C=CC3C(=O)N(c4ccccc4)C(=O)C3N2Nc2ccc([N+](=O)[O-])cc2)c(C)c1` (stereo not given): the composite z-score in assay [1] is 1.44; in [3], 0.38; in assay [4] it was 1.84; in assay [5], 0.469; in [6], -0.131; in assay [7] it was 0.0328. Besides, the composite z-score is 1.21 in [8]; 1.29 in assay [9]; 2.19 in assay [10]; 1.06 with Albumin (Bos taurus); 0.418 in assay [12]; 0.149 in [13]. For the same compound, the composite z-score in assay [14] was 0.643; in assay [15], 2.79; in assay [16], 0.893; in the assay with Sam68 (KHDRBS1) it was 1.3; in assay [17] it was -0.224; in assay [18], 1.19. In [2], this compound gave a z-score of 0.49. In addition, in assay [11], the composite Z-score was -0.909 (inactive).

On to `CC(C)[Si](C#C[Si](C(C)C)(C(C)C)C(C)C)(O[C@H](C)c1cn(Cc2cccc(Cl)c2)nn1)C(C)C`, for which the composite z-score in assay [1] was 0.953; in assay [3], 0.499; in [4], 1.01; in [5] it was 0.506; in assay [6] it was -0.253; in [7], -0.243. Moreover, the composite z-score was -0.175 in assay [8]; 0.0392 in [9]; 1.03 in assay [10]; 0.811 with Albumin (Bos taurus); -0.0647 in assay [12]; -0.147 in assay [13]. Besides, the composite z-score in assay [14] was 0.554; in assay [15], 0.842; in assay [16], -0.34; in the assay with Sam68 (KHDRBS1), 1.28; in [17], 0.226; in assay [18], 0.8. The compound also came in with a z-score in assay [2] of -0.266. Besides, the composite Z-score in assay [11] is -0.596 (inactive).
